The source made the active and inactive calls. The calls were made as follows: active = hit-call score of the fitted dose curve at least 0.9, where 1 is the maximum; inactive = score below 0.9.
Legend:
[1] = ATG_PBREM_CIS: Attagene CIS-FACTORIAL HepG2 Assay for human Phenobarbital-responsive Enhancer Module (PBREM) (AID 2282955); settings: HepG2 PBREM cis-reporter, Attagene multiplexed transcription; actives raise or lower the signal
Method in brief: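 HepG2 cells transiently transfected with multiple cis-regulated reporter units measure endogenous transcription factor activity; 24 h compound exposure. Reporter mRNA quantified by RT-PCR, fluorescent labelling, HpaI digestion and capillary electrophoresis; bidirectional fit versus DMSO.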

[2] = biological target: Paired box protein Pax-6 (Homo sapiens) (UniProt P26367); experiment: ATG_Pax6_CIS: Attagene CIS-FACTORIAL HepG2 Assay for human Paired Box 6 (PAX6) (AID 2282956); settings: HepG2 CIS-FACTORIAL PAX6 reporter transcription, RNA readout; actives raise or lower the signal
Method in brief: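 Multiplexed cis-reporter HepG2 system; 24 h treatment; reporter mRNA read by RT-PCR/CE fluorescence; bidirectional fit vs DMSO.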

[3] = ATG_PXRE_CIS: Attagene CIS-FACTORIAL HepG2 Assay for human Pregnane X Receptor Element (PXRE) (AID 2282957); settings: HepG2 Attagene CIS-FACTORIAL PXRE reporter, mRNA; actives raise or lower the signal
Method in brief: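 Transiently transfected HepG2 cells were dosed and incubated for 24 h. RNA was then isolated, DNase-treated, reverse-transcribed and reporter sequences amplified. Labeled, HpaI-digested fragments were quantified by capillary electrophoresis against DMSO.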

[4] = ATG_PPRE_CIS: Attagene CIS-FACTORIAL HepG2 Assay for human Peroxisome Proliferator-activated Response Element (PPRE) (AID 2282958); settings: HepG2 PPRE cis-element reporter, Attagene transcription factor profiling; actives raise or lower the signal
Method in brief: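 HepG2 cells are transiently transfected with multiplexed cis-promoter reporter units to report endogenous PPAR activity. After 24 h dosing, reporter mRNA is read by RT-PCR and capillary electrophoresis. Fitting is bidirectional against DMSO.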

[5] = ATG_Sox_CIS: Attagene CIS-FACTORIAL HepG2 Assay for human SRY-box transcription factor (SOX) (AID 2282960); settings: HepG2 Attagene cis-factorial SOX reporter, mRNA; actives raise or lower the signal
Method in brief: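 HepG2 cells transiently transfected with multiple cis-regulated reporter units, then dosed for 24 h. Reporter mRNA quantified by RT-PCR, fluorescent labelling, HpaI digestion and capillary electrophoresis; bidirectional fit versus DMSO.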

[6] = biological target: Transcription factor Sp1 (Homo sapiens) (UniProt P08047); experiment: ATG_Sp1_CIS: Attagene CIS-FACTORIAL HepG2 Assay for human Specificity Protein 1 (Sp1) (AID 2282961); settings: HepG2 Sp1 cis-reporter transcription, actives raise or lower the signal
Method in brief: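 HepG2 cells transiently transfected with multiplexed cis-regulated reporter constructs, chemical exposure 24 h. Reporter mRNA quantified by RT-PCR with capillary electrophoresis; bidirectional fit relative to DMSO.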

[7] = ATG_SREBP_CIS: Attagene CIS-FACTORIAL HepG2 Assay for human Sterol Regulatory Element Binding (SREBP) (AID 2282962); settings: HepG2 Attagene cis-factorial SREBP reporter, mRNA; actives raise or lower the signal
Method in brief: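 mRNA induction of transfected cis-promoter reporters in HepG2 cells, 24 h post-dose. Detection: RT-PCR with 6-FAM-labelled products, HpaI digest, capillary electrophoresis. DMSO served as negative control and baseline.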

[8] = biological target: Signal transducer and activator of transcription 3 (Homo sapiens) (UniProt P40763); experiment: ATG_STAT3_CIS: Attagene CIS-FACTORIAL HepG2 Assay for human Signal Transducer and Activator of Transcription 3 (STAT3) (AID 2282963); settings: HepG2, Attagene cis-factorial STAT3 reporter transcription; actives raise or lower the signal
Method in brief: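 After a 24 h compound incubation, total RNA from MRTU-transfected HepG2 cells was converted to cDNA and reporter sequences PCR-amplified, labelled and profiled by capillary electrophoresis. Gain and loss of signal were referenced to DMSO.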

[9] = ATG_TA_CIS: Attagene CIS-FACTORIAL HepG2 Assay for human TA Basal Promoter (AID 2282964); settings: HepG2 Attagene CIS-factorial TA basal promoter reporter; actives raise or lower the signal
Method in brief: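 HepG2 cells transiently transfected with multiplexed cis-promoter reporter units, dosed 24 h. Reporter mRNA measured by RT-PCR, 6-FAM labelling, HpaI digestion and capillary electrophoresis; bidirectional fit versus DMSO baseline, serving as background control.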

[10] = ATG_RORE_CIS: Attagene CIS-FACTORIAL HepG2 Assay for human RAR-related Orphan Receptor Element (RORE) (AID 2282959); settings: HepG2 Attagene cis-factorial RORE reporter, mRNA; actives raise or lower the signal
Method in brief: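 HepG2 cells carrying transiently transfected cis-regulated reporter units; RORE-driven reporter mRNA quantified 24 h post-dosing by RT-PCR, 6-FAM primer extension, HpaI digestion and capillary electrophoresis. Bidirectional fit versus DMSO.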

Measured: AC50

Sequence of Paired box protein Pax-6 (Homo sapiens) (P26367 whole entry, looked up): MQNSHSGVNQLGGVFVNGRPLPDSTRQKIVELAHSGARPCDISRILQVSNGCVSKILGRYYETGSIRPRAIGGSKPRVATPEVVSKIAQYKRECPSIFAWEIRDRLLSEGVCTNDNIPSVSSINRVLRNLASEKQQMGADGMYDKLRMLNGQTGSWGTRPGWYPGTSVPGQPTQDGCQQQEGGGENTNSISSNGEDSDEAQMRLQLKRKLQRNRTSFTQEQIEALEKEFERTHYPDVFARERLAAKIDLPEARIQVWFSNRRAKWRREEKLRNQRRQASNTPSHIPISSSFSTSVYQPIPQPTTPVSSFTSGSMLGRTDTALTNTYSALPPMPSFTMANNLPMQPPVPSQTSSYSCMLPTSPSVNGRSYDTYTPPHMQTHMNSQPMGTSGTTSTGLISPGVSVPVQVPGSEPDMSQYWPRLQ
Sequence of Signal transducer and activator of transcription 3 (Homo sapiens) (P40763 whole entry, looked up): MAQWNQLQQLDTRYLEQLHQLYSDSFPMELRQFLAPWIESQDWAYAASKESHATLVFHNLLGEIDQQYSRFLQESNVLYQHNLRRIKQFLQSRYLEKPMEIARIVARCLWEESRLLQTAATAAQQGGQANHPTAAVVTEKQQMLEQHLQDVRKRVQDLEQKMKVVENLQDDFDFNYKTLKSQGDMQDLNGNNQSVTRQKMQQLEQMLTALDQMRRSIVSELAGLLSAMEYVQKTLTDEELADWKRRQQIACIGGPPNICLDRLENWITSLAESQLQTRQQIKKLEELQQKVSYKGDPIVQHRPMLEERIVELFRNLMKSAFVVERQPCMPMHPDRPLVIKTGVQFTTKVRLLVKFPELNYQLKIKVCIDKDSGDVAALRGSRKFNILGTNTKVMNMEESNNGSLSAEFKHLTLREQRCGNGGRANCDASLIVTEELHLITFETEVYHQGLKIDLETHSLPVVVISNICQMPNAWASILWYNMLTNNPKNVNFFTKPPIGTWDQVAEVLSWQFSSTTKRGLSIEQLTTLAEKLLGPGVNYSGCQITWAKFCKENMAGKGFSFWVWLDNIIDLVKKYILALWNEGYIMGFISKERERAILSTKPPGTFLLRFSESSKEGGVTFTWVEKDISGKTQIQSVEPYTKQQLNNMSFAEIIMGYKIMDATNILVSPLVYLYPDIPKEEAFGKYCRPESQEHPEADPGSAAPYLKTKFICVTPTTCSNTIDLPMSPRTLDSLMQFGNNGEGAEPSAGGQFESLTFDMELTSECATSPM
Sequence of Transcription factor Sp1 (Homo sapiens) (P08047 whole entry, looked up): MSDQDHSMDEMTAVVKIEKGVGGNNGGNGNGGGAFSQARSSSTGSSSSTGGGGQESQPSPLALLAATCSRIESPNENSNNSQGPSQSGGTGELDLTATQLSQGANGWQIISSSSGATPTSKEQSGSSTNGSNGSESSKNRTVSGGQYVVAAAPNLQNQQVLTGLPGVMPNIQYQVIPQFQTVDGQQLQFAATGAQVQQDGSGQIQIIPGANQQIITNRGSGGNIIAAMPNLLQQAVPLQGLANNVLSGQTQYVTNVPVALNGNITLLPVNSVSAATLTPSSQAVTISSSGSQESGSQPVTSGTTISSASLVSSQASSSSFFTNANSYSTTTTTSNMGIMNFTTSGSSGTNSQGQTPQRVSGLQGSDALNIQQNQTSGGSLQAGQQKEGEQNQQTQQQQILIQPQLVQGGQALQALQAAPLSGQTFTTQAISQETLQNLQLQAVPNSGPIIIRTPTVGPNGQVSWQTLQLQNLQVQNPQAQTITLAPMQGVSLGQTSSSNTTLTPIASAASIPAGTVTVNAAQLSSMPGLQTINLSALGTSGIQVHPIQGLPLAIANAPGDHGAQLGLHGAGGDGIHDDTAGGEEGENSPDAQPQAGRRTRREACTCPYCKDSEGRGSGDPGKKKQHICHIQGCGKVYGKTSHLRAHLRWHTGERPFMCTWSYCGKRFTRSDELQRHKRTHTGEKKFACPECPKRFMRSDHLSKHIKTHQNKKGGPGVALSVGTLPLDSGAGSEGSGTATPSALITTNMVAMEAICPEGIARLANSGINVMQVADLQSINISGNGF

COc1cc(O)c(C(=O)c2ccccc2)cc1S(=O)(=O)O
not listed: [10]
inactive: all other assays above

CC(=O)OCCc1ccccc1
not listed: [5]
inactive: all other assays above

CO[Si](C)(C)OC
active: [3] 184 µM
not listed: [5] | [10]
inactive: all other assays above

CCCC/C=C/C=C\C=O
active: [2] 100 µM | [3] 2.79 µM | [5] 162 µM
not listed: [7] | [8]
inactive: all other assays above

N#Cc1ccc(C2CCCc3cncn32)cc1 (stereo not drawn)
active: [3] 23.9 µM
not listed: [5]
inactive: all other assays above

CC(CCC(=O)O)(c1ccc(O)cc1)c1ccc(O)cc1
active: [3] 27.5 µM
not listed: [5]
inactive: all other assays above

CC(C)(CO)COC(=O)C(C)(C)CO
not listed: [10]
inactive: all other assays above

COc1ccc(-c2coc3cc(O)cc(O)c3c2=O)cc1
active: [3] 24.9 µM | [4] 100 µM
not listed: [10]
inactive: all other assays above

CCc1occc(=O)c1O
active: [3] 28.4 µM
not listed: [10]
inactive: all other assays above

CC1OC(=O)C(C)OC1=O (stereo not drawn)
not listed: [10]
inactive: all other assays above

CC1=NN(c2ccc(S(=O)(=O)O)cc2)C(=O)C1N=Nc1ccccc1 (stereo not drawn)
active: [3] 100 µM
not listed: [7] | [10]
inactive: all other assays above

CC(C)c1cccc(C(C)C)c1N
active: [3] 29.5 µM
not listed: [7]
inactive: all other assays above

CC=C(C)C(C)=O
active: [3] 8.49 µM
not listed: [10]
inactive: all other assays above

CC1C(C)(C)C2=C(C(=O)CCC2)C1(C)C (stereo not drawn)
active: [3] 6.01 µM
not listed: [10]
inactive: all other assays above

CC=C(C)C=CC=C(C)C
active: [3] 6.96 µM
not listed: [4]
inactive: all other assays above

C=CC(C)(CCC=C(C)C)OC(=O)C=Cc1ccccc1 (stereo not drawn)
active: [3] 1.82 µM
not listed: [7] | [8]
inactive: all other assays above

CC(C)c1ccc(O)c(C(C)C)c1
active: [3] 2.98 µM
not listed: [5] | [8]
inactive: all other assays above

Nc1ccc(O)c([N+](=O)[O-])c1
not listed: [10]
inactive: all other assays above

Oc1ccccc1Cc1ccccc1O
active: [2] 100 µM | [3] 26.3 µM
not listed: [7]
inactive: all other assays above

COc1cc(C)ccc1O
not listed: [7] | [10]
inactive: all other assays above

c1ccc2c(c1)[nH]c1ccccc12
active: [3] 9.54 µM
not listed: [7] | [8] | [10]
inactive: all other assays above

CC/C=C\CCOC(=O)c1ccccc1O
not listed: [10]
inactive: all other assays above

C=C[Si](OCCOC)(OCCOC)OCCOC
active: [3] 1.74 µM
not listed: [8] | [10]
inactive: all other assays above

CCCCOC(=O)C(C)CC (stereo not drawn)
active: [3] 27.1 µM
not listed: [4]
inactive: all other assays above

CC(=O)OC(C)c1ccccc1 (stereo not drawn)
active: [3] 37.6 µM
not listed: [4] | [8]
inactive: all other assays above

COC(Cc1ccccc1)OC
not listed: [4]
inactive: all other assays above

N#CC1(N)CCCCC1
not listed: [4] | [7]
inactive: all other assays above

CCOC(=O)c1ccccc1C
not listed: [4]
inactive: all other assays above

CCOc1ccc(NC(N)=O)cc1
not listed: [4] | [10]
inactive: all other assays above

C=CC(=O)OCCCCCCCCCC
active: [3] 26.4 µM
not listed: [4]
inactive: all other assays above

C=C(C)OC(C)=O
not listed: [4] | [5] | [7]
inactive: all other assays above

CC(C)=CCl
not listed: [4]
inactive: all other assays above

CC1=C(O)C(=O)C(C)O1 (stereo not drawn)
not listed: [4]
inactive: all other assays above

O=C(Oc1ccccc1)c1ccccc1O
not listed: [4]
inactive: all other assays above

CN(C)c1ccc2nc3ccc(=[N+](C)C)cc-3sc2c1
active: [3] 3.95 µM
not listed: [4]
inactive: all other assays above

CCCCOCC(C)O (stereo not drawn)
not listed: [4] | [5] | [8]
inactive: all other assays above

CCCCCCO
not listed: [4] | [8] | [10]
inactive: all other assays above

CC(C)(c1ccccc1)c1ccc(Nc2ccc(C(C)(C)c3ccccc3)cc2)cc1
active: [3] 2.03 µM
not listed: [4]
inactive: all other assays above

CCCc1ccc(O)c(OC)c1
not listed: [4] | [7]
inactive: all other assays above

O=C(OCc1ccccc1)c1ccc(O)cc1
inactive: [10] | [6] | [8]
active: [1] 63.7 µM | [2] 144 µM | [3] 26.8 µM | [5] 100 µM | [7] 72.8 µM | [9] 100 µM

CCCC(CC)c1ccccc1 (stereo not drawn)
active: [3] 36.2 µM | [6] 180 µM | [7] 164 µM
not listed: [4] | [10]
inactive: all other assays above

CCCCOCCOC(=O)COc1ccc(Cl)cc1Cl
active: [3] 39.9 µM
not listed: [4] | [5]
inactive: all other assays above

CC1=CCC(C(C)C)C=C1 (stereo not drawn)
active: [3] 3.56 µM
not listed: [4] | [10]
inactive: all other assays above

Cc1c(Cl)cccc1Cl
not listed: [4]
inactive: all other assays above

CCCCNC(=S)NCCCC
active: [3] 38 µM
not listed: [4]
inactive: all other assays above

Cc1cccc(C(C)(C)C)c1O
active: [1] 16.8 µM | [3] 4.59 µM
not listed: [4]
inactive: all other assays above

C=C1C[C@H]2[C@@H]3C=C(C)C4=CC(=O)CC[C@]4(C)[C@H]3CC[C@]2(C)[C@@]1(OC(C)=O)C(C)=O
active: [1] 113 µM | [2] 63 µM | [3] 3.44 µM | [7] 63 µM | [9] 50.8 µM
inactive: [10] | [5] | [6] | [8]

C1CNCCN1
not listed: [4] | [5]
inactive: all other assays above

O=C1CCCCCCCCCCCN1
active: [3] 8.77 µM
not listed: [4] | [8]
inactive: all other assays above

CC(C)CO
not listed: [4]
inactive: all other assays above

CC(C)c1ccc2ncccc2c1
active: [3] 27.9 µM
not listed: [4] | [10]
inactive: all other assays above

Clc1cc(Cl)c(Cl)c(Cl)c1Cl
active: [1] 66.2 µM | [3] 27.6 µM
not listed: [4]
inactive: all other assays above

CCCCCCCCC(CO)CCCCCC (stereo not drawn)
active: [1] 166 µM | [8] 133 µM
not listed: [4] | [10]
inactive: all other assays above

CCCC=C(C=O)CC
active: [3] 7.92 µM
not listed: [4]
inactive: all other assays above

CCCCC(=O)O
not listed: [4] | [10]
inactive: all other assays above

CC(C)=CCCC(C)=CC#N
active: [3] 25.5 µM
not listed: [4] | [7]
inactive: all other assays above

O=C(C=Cc1ccccc1)OCCc1ccccc1
active: [3] 12.8 µM | [9] 53.9 µM
inactive: [1] | [2] | [5] | [6] | [7]
